Source: the supplement of paper PMC10849652
Of roughly 7,900 targets only a part is listed; those with a hit were picked by preference. About 0.6% of all pairs of compound and target were hits. A number with no mark means an inactive call.

Columns and labels:
Assay in all cases: log2 fold change, soluble protein after heating vs DMSO (PISA); higher = thermal stabilisation; K562 cells, 10 uM, 30 min; active = over 0.2 and 3.5 SD of the protein, either way, in both replicates (recomputed)
ibrutinib = compound: C=CC(=O)N1CCC[C@@H](n2nc(-c3ccc(Oc4ccccc4)cc3)c3c(N)ncnc32)C1 [ibrutinib]
Outline: (§1)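 K562 cells (2×10^6 cells/mL) were treated with 10 μM compound for 30 min, and aliquots were heated for 3 min over 48°C-58°C. Pooled aliquots were extracted in PBS with 0.5% NP-40 at 4°C, and the supernatant after 21,000xg for 90 min was measured by TMTpro 16plex LC-MS/MS with channel sums equalised. Reported thermal stability, relative to control samples and from duplicates, is a log2 fold change.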

ralimetinib = compound: CC(C)(C)Cn1c(N)nc2ccc(-c3[nH]c(C(C)(C)C)nc3-c3ccc(F)cc3)nc21 [ralimetinib]
Outline: as §1

[1] = compound: CC(C)(O)CC(=O)NCCn1ccc2ncnc(Nc3ccc(Oc4cccc(C(F)(F)F)c4)c(Cl)c3)c21
Outline: as §1

[2] = compound: CC(C)C1=C2N=C(C=C(N2N=C1)NCC3=CC=CC=C3)NCCCCCCN
Outline: as §1

[3] = compound: CC(C)C[C@@H](C=O)NC(=O)[C@H](CC(C)C)NC(=O)[C@H](CC(C)C)NC(=O)OCc1ccccc1
Outline: as §1

[4] = compound: CC1=C(C2=C(C=C1)C(=O)C3=CC=CC=C3N2CCCN)C
Outline: as §1

[5] = compound: CC1=C(C=C(C=C1)NC(=O)C2=CC(=CC=C2)N(C)C)NC(=O)C3=CC=C(C=C3)O
Outline: as §1

[6] = compound: CC1=CC=C(C=C1)SC2=C3C=C(SC3=CN=C2)C(=O)N
Outline: as §1

Nexturastat A = compound: CCCCN(Cc1ccc(C(=O)NO)cc1)C(=O)Nc1ccccc1 [Nexturastat A]
Outline: as §1

vemurafenib = compound: CCCS(=O)(=O)Nc1ccc(F)c(C(=O)c2c[nH]c3ncc(-c4ccc(Cl)cc4)cc23)c1F [vemurafenib]
Outline: as §1

[7] = compound: CCCS(=O)(=O)Nc1ccc(F)c(C(=O)c2c[nH]c3ncc(Cl)cc23)c1F
Outline: as §1

[8] = compound: CCCc1cc(C)[nH]c(=O)c1CNC(=O)c1cc(-c2ccnc(N3CCN(C)CC3)c2)cc2c1cnn2C(C)C
Outline: as §1

givinostat = compound: CCN(CC)Cc1ccc2cc(COC(=O)Nc3ccc(C(=O)NO)cc3)ccc2c1 [givinostat]
Outline: as §1

barasertib = compound: CCN(CCCOc1ccc2c(Nc3cc(CC(=O)Nc4cccc(F)c4)[nH]n3)ncnc2c1)CCOP(=O)(O)O [barasertib]
Outline: as §1

IRAK-1-4 Inhibitor I = compound: C1COCCN1CCN2C3=CC=CC=C3N=C2NC(=O)C4=CC(=CC=C4)[N+](=O)[O-] [IRAK-1-4 Inhibitor I]
Outline: as §1

pinometostat = compound: CC(C)N(C[C@H]1O[C@@H](n2cnc3c(N)ncnc32)[C@H](O)[C@@H]1O)[C@H]1C[C@@H](CCc2nc3cc(C(C)(C)C)ccc3[nH]2)C1 [pinometostat]
Outline: as §1

[9] = compound: CC1=C(C(CC(=O)N1)C2=CC=C(C=C2)C(F)(F)F)C(=O)NC3=C(C=C4C(=C3)C=NN4)F
Outline: as §1

[10] = compound: CC1=C(C=C(C=C1)NC(=O)C2=CC(=CC=C2)C(C)(C)C#N)NC3=CC4=C(C=C3)N=CN(C4=O)C
Outline: as §1

[11] = compound: CC1=NC(=CC=C1)C2=C(N=C(N2)C(C)(C)C)C3=CC4=NC=CN=C4C=C3
Outline: as §1

[12] = compound: CC(=O)c1cnc2ccc(-c3cc(Cl)c(O)c(Cl)c3)nc2c1N[C@H]1CC[C@H](CN(C)C)CC1
Outline: as §1

Sequence of NA, A0A494C071 (A0A494C071 whole entry, looked up): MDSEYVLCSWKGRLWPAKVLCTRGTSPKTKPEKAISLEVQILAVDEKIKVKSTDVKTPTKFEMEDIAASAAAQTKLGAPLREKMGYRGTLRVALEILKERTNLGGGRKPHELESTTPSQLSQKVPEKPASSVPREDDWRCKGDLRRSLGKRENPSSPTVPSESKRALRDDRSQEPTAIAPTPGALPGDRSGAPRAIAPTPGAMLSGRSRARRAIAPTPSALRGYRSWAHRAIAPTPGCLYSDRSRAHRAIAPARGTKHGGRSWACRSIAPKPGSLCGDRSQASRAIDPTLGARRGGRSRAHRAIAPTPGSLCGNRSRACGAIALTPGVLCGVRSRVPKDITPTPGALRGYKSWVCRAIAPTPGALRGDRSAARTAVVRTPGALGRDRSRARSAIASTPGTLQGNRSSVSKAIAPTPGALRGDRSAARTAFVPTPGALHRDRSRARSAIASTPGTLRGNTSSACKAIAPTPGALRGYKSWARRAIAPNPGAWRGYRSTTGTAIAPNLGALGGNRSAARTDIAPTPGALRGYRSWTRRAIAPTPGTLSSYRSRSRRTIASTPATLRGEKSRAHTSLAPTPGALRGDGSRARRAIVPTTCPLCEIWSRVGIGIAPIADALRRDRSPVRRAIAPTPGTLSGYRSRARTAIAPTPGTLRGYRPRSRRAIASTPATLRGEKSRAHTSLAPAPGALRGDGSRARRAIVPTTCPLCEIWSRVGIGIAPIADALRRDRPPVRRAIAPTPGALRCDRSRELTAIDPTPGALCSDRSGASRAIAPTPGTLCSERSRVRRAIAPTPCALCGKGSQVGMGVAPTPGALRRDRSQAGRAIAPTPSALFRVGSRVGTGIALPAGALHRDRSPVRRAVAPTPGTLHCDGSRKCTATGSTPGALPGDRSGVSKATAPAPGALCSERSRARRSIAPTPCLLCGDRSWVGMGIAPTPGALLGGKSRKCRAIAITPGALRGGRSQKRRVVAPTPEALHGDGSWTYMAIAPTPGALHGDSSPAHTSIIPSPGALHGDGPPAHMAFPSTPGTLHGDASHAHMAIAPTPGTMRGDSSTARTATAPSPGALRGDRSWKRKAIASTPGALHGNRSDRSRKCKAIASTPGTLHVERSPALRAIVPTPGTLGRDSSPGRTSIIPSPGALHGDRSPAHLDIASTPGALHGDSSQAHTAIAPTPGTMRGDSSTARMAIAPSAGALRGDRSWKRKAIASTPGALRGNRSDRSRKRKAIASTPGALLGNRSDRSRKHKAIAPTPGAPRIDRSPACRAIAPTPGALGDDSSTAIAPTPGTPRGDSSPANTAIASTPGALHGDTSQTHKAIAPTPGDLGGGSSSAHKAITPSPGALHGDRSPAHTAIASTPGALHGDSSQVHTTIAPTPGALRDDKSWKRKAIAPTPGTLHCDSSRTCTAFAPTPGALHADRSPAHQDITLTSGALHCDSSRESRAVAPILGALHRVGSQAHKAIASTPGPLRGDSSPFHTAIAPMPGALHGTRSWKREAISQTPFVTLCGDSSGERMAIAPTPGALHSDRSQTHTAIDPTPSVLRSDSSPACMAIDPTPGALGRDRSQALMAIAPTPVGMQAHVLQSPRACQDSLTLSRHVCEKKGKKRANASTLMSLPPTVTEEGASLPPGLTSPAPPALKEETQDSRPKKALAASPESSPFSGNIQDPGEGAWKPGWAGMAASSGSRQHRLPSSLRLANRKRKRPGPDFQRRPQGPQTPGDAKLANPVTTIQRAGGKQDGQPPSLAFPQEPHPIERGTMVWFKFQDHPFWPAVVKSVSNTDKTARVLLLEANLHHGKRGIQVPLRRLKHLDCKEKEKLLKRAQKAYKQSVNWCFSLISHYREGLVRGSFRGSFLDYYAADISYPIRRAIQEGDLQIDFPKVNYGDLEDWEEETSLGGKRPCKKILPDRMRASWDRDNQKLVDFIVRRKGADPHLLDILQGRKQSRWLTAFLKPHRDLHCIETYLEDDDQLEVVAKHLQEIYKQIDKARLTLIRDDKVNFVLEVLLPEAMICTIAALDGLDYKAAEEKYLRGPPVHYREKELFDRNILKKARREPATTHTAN
Sequence of UniProt P40692 (P40692 whole entry, looked up): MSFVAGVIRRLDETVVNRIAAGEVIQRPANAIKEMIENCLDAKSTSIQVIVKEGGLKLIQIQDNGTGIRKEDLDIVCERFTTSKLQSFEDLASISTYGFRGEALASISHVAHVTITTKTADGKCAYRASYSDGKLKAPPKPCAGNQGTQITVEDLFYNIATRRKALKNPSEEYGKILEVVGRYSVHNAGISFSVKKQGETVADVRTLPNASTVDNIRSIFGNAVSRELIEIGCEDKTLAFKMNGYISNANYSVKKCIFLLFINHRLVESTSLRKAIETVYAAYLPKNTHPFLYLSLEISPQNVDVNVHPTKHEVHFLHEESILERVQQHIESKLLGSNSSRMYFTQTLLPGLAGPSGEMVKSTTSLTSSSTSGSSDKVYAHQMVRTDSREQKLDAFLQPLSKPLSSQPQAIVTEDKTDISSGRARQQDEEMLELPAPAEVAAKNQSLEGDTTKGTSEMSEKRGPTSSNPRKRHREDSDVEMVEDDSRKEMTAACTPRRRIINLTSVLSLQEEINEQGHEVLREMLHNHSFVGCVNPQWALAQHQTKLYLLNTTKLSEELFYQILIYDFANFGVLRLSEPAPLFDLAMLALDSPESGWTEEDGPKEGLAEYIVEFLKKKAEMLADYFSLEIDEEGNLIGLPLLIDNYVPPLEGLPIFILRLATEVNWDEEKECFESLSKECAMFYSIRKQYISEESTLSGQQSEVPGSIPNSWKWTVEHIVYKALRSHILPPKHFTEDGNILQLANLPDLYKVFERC
Sequence of UniProt Q69YL0 (Q69YL0 whole entry, looked up): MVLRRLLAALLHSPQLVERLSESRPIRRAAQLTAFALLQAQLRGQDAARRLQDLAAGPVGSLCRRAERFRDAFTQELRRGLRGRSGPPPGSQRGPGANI
Sequence of UniProt P0C024 (P0C024 whole entry, looked up): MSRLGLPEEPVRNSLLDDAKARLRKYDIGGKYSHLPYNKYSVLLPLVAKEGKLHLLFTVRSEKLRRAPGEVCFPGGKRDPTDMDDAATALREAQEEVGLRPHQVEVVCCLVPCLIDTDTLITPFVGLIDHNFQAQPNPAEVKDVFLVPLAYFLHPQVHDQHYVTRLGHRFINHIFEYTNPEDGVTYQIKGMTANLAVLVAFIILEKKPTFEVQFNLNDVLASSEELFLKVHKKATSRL
Sequence of UniProt O15460 (O15460 whole entry, looked up): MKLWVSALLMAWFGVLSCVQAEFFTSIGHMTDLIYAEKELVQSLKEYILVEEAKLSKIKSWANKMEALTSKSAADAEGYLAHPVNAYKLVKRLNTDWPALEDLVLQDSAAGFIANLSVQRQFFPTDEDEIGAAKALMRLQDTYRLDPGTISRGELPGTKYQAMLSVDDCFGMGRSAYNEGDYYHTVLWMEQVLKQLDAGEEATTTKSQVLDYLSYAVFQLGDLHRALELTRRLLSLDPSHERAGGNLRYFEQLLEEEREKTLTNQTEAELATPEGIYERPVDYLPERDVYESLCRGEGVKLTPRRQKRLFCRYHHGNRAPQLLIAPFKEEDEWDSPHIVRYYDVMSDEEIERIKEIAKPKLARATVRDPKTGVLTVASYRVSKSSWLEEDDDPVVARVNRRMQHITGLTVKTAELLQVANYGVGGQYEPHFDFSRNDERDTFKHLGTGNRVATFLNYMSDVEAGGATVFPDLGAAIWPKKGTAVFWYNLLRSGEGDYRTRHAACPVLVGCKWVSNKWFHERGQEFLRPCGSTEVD
Sequence of UniProt Q9H1P3 (Q9H1P3 whole entry, looked up): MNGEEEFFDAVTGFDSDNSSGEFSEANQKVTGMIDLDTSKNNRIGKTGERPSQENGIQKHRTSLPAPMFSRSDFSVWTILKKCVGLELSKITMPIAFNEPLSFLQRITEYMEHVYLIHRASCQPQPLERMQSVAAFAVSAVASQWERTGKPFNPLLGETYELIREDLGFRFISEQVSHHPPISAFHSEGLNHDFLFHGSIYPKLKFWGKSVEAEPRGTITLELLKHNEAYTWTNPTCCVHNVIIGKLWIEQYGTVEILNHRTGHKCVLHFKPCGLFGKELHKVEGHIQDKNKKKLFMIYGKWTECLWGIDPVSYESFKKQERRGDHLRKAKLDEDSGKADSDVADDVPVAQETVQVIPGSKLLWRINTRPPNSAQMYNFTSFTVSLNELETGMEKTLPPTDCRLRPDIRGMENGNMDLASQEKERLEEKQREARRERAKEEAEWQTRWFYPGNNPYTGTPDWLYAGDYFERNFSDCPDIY
Sequence of UniProt Q6P1R3 (Q6P1R3 whole entry, looked up): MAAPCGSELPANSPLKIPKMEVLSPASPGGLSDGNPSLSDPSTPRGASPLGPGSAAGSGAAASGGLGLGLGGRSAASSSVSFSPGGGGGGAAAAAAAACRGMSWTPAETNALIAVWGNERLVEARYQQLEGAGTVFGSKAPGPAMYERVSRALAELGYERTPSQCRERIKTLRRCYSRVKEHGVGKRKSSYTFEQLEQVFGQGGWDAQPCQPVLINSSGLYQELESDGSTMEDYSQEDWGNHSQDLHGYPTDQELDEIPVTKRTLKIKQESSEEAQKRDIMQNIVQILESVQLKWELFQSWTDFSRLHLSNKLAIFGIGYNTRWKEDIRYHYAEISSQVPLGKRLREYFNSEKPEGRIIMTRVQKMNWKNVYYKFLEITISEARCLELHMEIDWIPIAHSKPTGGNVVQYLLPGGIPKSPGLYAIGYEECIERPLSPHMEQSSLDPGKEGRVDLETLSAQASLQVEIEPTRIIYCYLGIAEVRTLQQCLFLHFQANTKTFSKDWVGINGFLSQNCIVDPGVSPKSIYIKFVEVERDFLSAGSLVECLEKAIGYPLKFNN

Row | Target | log2 fold change (ibrutinib) | log2 fold change (ralimetinib) | log2 fold change [1] | log2 fold change [2] | log2 fold change [3] | log2 fold change [4] | log2 fold change [5] | log2 fold change [6] | log2 fold change (Nexturastat A) | log2 fold change (vemurafenib) | log2 fold change [7] | log2 fold change [8] | log2 fold change (givinostat) | log2 fold change (barasertib) | log2 fold change (IRAK-1-4 Inhibitor I) | log2 fold change (pinometostat) | log2 fold change [9] | log2 fold change [10] | log2 fold change [11] | log2 fold change [12]
1 | NOS1AP (UniProt O75052) | -0.061 | 0.07 | -0.073 | -0.026 | 1.38 (active) | 0.154 | -0.016 | 0.08 | -0.058 | -0.335 | -0.161 | 0.101 | -0.117 | 0.046 |  |  |  |  |  | 
2 | P4HA2 (UniProt O15460) | 0.168 | 0.038 | 0.045 | -0.017 | 0.062 | 0 | -0.014 | 0.033 | 0.402 | -0.093 | -0.038 | 0.043 | 0.058 | 0.101 | -0.072 | 0.06 | 0.039 | -0.038 | -0.102 | 
3 | MSANTD2 (UniProt Q6P1R3) |  |  | 0.047 |  |  | 0.012 |  |  | 0.239 | -0.062 |  |  |  |  |  |  |  | -0.024 |  | 
4 | NASP isoform 2 (UniProt P49321) |  |  |  |  |  |  |  |  |  |  |  | 1.06 |  |  |  |  |  |  |  | 
5 | OSBPL2 (UniProt Q9H1P3) |  |  |  |  |  |  |  | -0.203 |  |  | 0 | -0.264 |  |  |  |  |  |  |  | 
6 | MITF (UniProt O75030) |  |  |  | -0.581 (active) |  |  |  |  |  | 0.016 |  | -0.281 | -0.002 |  | 0.166 | 0.074 | 0.158 | 0.005 | 0.107 | -0.212
7 | NPC1L1 (UniProt Q9UHC9) | 0.047 |  |  |  |  | 0.085 |  | 0.152 |  | -0.213 | -0.109 | 0.012 |  | -0.037 | 0.014 | -0.136 | -0.614 | -0.014 | 0.02 | -0.008
8 | NUDT7 (UniProt P0C024) | 0.205 | -0.52 | -0.467 | 0 | 0.207 | 0.039 | -0.021 |  | 0.014 |  |  |  | 0.017 | 0.666 (active) | -0.02 | -0.231 | 0.129 | 0.016 | 0.197 | 
9 | NEK3 (UniProt P51956) |  | -0.168 | -0.015 | 0.127 | 0.098 | 0.018 | -0.055 | 0.052 | -0.033 | 0.089 | -0.123 | -0.063 | -0.013 |  | 0.104 | -0.015 | -0.028 | 0.058 | -0.108 | -0.184
10 | MLH1 (UniProt P40692) | -0.018 |  | -0.347 |  |  | 0.008 |  | 0.023 | -0.014 |  | 0.276 | 0.584 (active) |  | 0.11 |  |  |  |  |  | -0.112
11 | NA (UniProt J3KR12) | -0.159 | 0.011 | -0.1 |  | 0.017 |  | 0.018 |  | -0.283 |  |  | -0.046 |  | 0 | -0.191 | 0.053 | 0.046 |  | 0.073 | 
12 | NCBP2AS2 (UniProt Q69YL0) | 0.07 | -0.01 |  | -0.869 (active) | 0.026 | -0.008 | 0.017 | 0.162 |  | -0.039 | 0.037 | -0.096 | -0.146 | 0.072 |  |  | 0.089 | 0.069 |  | 0.21
13 | NA, A0A494C071 | -0.1 |  | 0.03 |  |  | -0.141 |  |  | -0.081 | -0.142 |  | -0.159 |  | 0.043 | -0.011 | -0.034 | 0.013 |  | 0.011 | -0.038
